Reference: PubChem BioAssay (NCI)
Compounds without any hit were thinned out: in the full panel of roughly 83,000, 20% have a hit.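 The test compound was applied at a single concentration to cells in 96-well plates for 48 hours, and percent growth was recorded.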 Activity calls are given as the source filed them.

The compounds below were run on MDA-MB-468 breast (assay: NCI-60 one-dose screen, 48 h (100 = growth as untreated, 0 = no growth, -100 = all killed)). Conditions: 10 µM unless noted.
Description: Growth inhibition of the MDA-MB-468 human Breast tumor cell line is measured as a screen for anti-cancer activity. Cells are grown in 96 well plates and exposed to the test compound for 48 hours. Compounds are tested at a single concentration, which is 10^-5 M for most compounds. The reported endpoint is percent growth (GI% or GIPRCNT), where numbers from 0 - 100% represent growth inhibition, and numbers from -100% - 0 represent cell death. For example, a value of 40 represents 60% growth inhibition. A value of 0 means no net growth occurred over the course of the experiment. A value of -40 indicates 40% of cells at the beginning of the experiment died by the end of the experiment. A value of -100 means all cells are dead at the end of the experiment.
NCI-60 Human Tumor Cell Lines Screen was performed using the standard one-dose NCI protocol, which is described in more detail at https://dtp.cancer.gov/discovery_development/nci-60/default.htm.
Compounds with GIPRCNT values below 10 were considered active. Activity score was based on GIPRCNT using the following formula: […]
Score is 0 for GIPRCNT values of 100 or above, 50 for GIPRCNT values of 0, and 100 for GIPRCNT values of -100.
In the case of `O=C(N/N=C/c1ccccc1Cl)C(=O)Nc1cccc(C(F)(F)F)c1`, the growth was 89.1% (inactive).
With `CCCCNC(=O)c1ccc2c(c1)nc(-c1ccccc1)n2C1CCCCC1` the growth was 123% (inactive).
In the case of `Cn1ccnc1C(=O)/C=C/c1ccc(CC(=O)NC2CCCCC2)cc1`, the growth was -6.65% (active).
With `Cc1cc(Cl)c2c(Cl)ccc(Cl)c2n1` the growth was 105% (inactive).
For `CCOC(=O)CCN(CCC(=O)OCC)c1ccccc1`, the growth was 96.6% (inactive).
`NC(N)=Nc1ccc(Oc2ccc(Nc3ccc(Cl)c(C(F)(F)F)c3)cc2)cc1` was tested, and the growth was 22.2% (inactive).
For `O=CN1N=C(c2cccc(Nc3ccnc4cc(Cl)ccc34)c2)CC1c1ccccc1` (stereo not given), the growth was 13% (inactive).
With `Cc1ccccc1C1=N[C@@H](Cc2ccccc2)C(=O)c2c(nc3ccccn23)N1` the growth was 104% (inactive).
`C/C(Cc1ccc(Cl)cc1)=C(\c1ccc(O)cc1)c1ccc(Cl)cc1` was tested, and the growth was 101% (inactive).
In the case of `CCC[C@H](N[C@@H](C)C(=O)N1[C@H](C(=O)O)C[C@@H]2CCCC[C@@H]21)C(=O)OCC`, the growth was 101% (inactive).
With `COc1ccc(-c2ccc3cnc4sc(-c5ccc(OC)cc5)nc4c3n2)cc1` the growth was 96.5% (inactive).
With `COc1ccc(Nc2ncnc3ccc(-c4cncc(NS(C)(=O)=O)c4)cc23)cc1Cl` the growth was -10.1% (active).
In the case of `O=C(NCc1ccco1)Nc1c(Cl)cc(Cl)cc1Cl`, the growth was 87.8% (inactive).
`Cc1ccc(S(=O)(=O)NCCNc2nccc(-c3c(-c4cccc(N)c4)nc4sccn34)n2)cc1` was tested, and the growth was 63.2% (inactive).
In the case of `O=C1C(Cl)=C(NCCCN(CCCNC2=C(Cl)C(=O)c3ccccc3C2=O)C2=C(Cl)C(=O)c3ccccc3C2=O)C(=O)c2ccccc21`, the growth was -7.83% (active).
`COc1cc2cc3c(nc2cc1OC)CCN3Cc1ccc(NC(=O)Nc2ccc(F)cc2F)cc1` was tested, and the growth was 45.6% (inactive).
With `COc1cccc(NC(=O)c2sc3nc(C)c(C(O)c4ccccc4)cc3c2N)c1` (stereo not given) the growth was 14.3% (inactive).
`CCN(CC)C(=O)CC1=C(C)/C(=C/c2[nH]c(-c3ccc[nH]3)cc2OC)N=C1C` was tested, and the growth was 29.9% (inactive).
With `CC(C)(C)CC(C)(C)n1nnnc1C(Nc1ccccc1)c1cc2cccc3ccc4cccc1c4c32` (stereo not given) the growth was 86.5% (inactive).
In the case of `CCCC(=O)NC(c1ccc2c(c1)OCO2)c1ccc2cccnc2c1O` (stereo not given), the growth was -16% (active).
For `CC1CCN(CC(=O)Nn2c(COc3ccccc3)nc3ccccc3c2=O)CC1`, the growth was 50.9% (inactive).
`CNC(=O)c1cc(N2CCc3cc(NC(=O)Nc4ccc(Cl)c(C(F)(F)F)c4)ccc32)ccn1` was tested, and the growth was 57% (inactive).
`COc1ccc2[nH]cc(C(c3cc(F)cc(F)c3)c3c[nH]c4ccc(OC)cc34)c2c1` was tested, and the growth was 89.6% (inactive).
In the case of `O=C(CCCCl)NNc1nccc(Nc2ccc(S(=O)(=O)Nc3ccncc3)cc2)n1`, the growth was 116% (inactive).
For `C/C(=N\NC(=O)Cn1c(-c2ccc(S(C)(=O)=O)cc2)nc2cc(Cl)ccc21)c1ccc(Cl)cc1`, the growth was 68.7% (inactive).
In the case of `COc1ccc(OC)c(CCn2cncc2-c2c[nH]c3ccccc23)c1`, the growth was 41% (inactive).
In the case of `O=C1C=CC(Nc2ccccc2[N+](=O)[O-])C1Nc1ccccc1[N+](=O)[O-]` (stereo not given), the growth was -97.4% (active).
In the case of `Nc1nc2ccc(-c3nc4ccc5[nH]ncc5c4c4c3CCCC4)cc2s1`, the growth was 112% (inactive).
For `NC(=O)c1cc(I)ccc1NC(=O)/C=C/c1ccccc1Cl`, the growth was 17.3% (inactive).
For `CCCCCCCCN(CCCCCCCC)C(=O)CCl`, the growth was 79.9% (inactive).
In the case of `COc1ccc(Cn2cc(C#N)c(N)c2C(C)=O)cc1`, the growth was 102% (inactive).
For `CNC(=O)c1ccccc1CC1(O)c2ccccc2Oc2ccccc21`, the growth was 42.9% (inactive).
With `NC(=O)CSSCC(N)=O` the growth was 105% (inactive).
In the case of `O=C(Oc1ccc[nH]c1=O)c1cccc(Cl)c1`, the growth was 89.8% (inactive).
With `CCN1CCCC(N2c3ccccc3Sc3ccccc32)C1` (stereo not given) the growth was 116% (inactive).
In the case of `O=C1/C(=C/c2ccc([N+](=O)[O-])o2)Oc2ccc(Br)cc21`, the growth was 65.3% (inactive).
In the case of `O=c1[nH]c(=S)[nH]c(=O)n1Cc1cccc2ccccc12`, the growth was 107% (inactive).
`O=C1Nc2ccccc2C12Nc1cc(Cl)ccc1S2` (stereo not given) was tested, and the growth was 105% (inactive).
`O=C1/C=C/[C@@H](O)[C@@H]2C[C@@H](O)C[C@H]2/C=C/CCC[C@H](CCOCc2ccccc2)O1` was tested, and the growth was -41.9% (active).
With `CN(C)CCn1c2ccc(Br)cc2c2nc3ccccc3nc21` the growth was 13% (inactive).
